# According to PubChem BioAssay AID1159580 (chemical genetic matrix, 2015):
# Where “and” joins values, the source holds several entries; their conditions need not be identical. Equal values may be shown once. The campaign covered roughly 5,500 compounds. About 2,000 (36%) were called active. Another 18% or so got no clear call; they are omitted. This is one part of the list. A number with no mark means an inactive call. Cut-off read from the data, not from the text of the source: active = normalized growth mostly below about 0.91 (no sharp cut-off); inconclusive = no clear call, values can overlap the other calls; inactive = mostly above about 0.92.
# Assay: chemical genetic growth profiling, strain panel (AID 1159580);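 note: tested at 20 µM; growth read once vehicle control cultures reached saturation at 30 °C; 1 = growth at the plate median or of vehicle wells; lower values mean less growth of the strain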
# Conditions: S. cerevisiae deletion strains, growth OD
smiles,measurement,setting,value
C=C(C)c1cc2cc(C(C)=O)c(O)cc2o1,normalized growth,"locus YAL013W, strain DEP1, hits give low values",0.948
same,normalized growth,"locus YAL021C, strain ccr4, hits give low values",0.981
same,normalized growth,"locus YAL026C, strain drs2, hits give low values",0.985
same,normalized growth,"locus YAL030W, strain snc1, hits give low values",0.974
same,normalized growth,"locus YBL061C, strain skt5, hits give low values",0.97
same,normalized growth,"locus YBR009C, strain hhf1, hits give low values",0.927
same,normalized growth,"locus YBR021W, strain FUR4, hits give low values",1.11
same,normalized growth,"locus YBR023C, strain chs3, hits give low values",0.94
same,normalized growth,"locus YBR171W, strain sec66, hits give low values",0.952
same,normalized growth,"locus YBR229C, strain ROT2, hits give low values",0.91 (active)
same,normalized growth,"locus YBR231C, strain swc5, hits give low values",0.961
same,normalized growth,"locus YBR279W, strain paf1, hits give low values",0.966
same,normalized growth,"locus YCL011C, strain gbp2, hits give low values",0.943
same,normalized growth,"locus YCL016C, strain dcc1, hits give low values",0.921
same,normalized growth,"locus YCL029C, strain bik1, hits give low values",0.961
same,normalized growth,"locus YCL069W, strain vba3, hits give low values",0.964
same,normalized growth,"locus YCR088W, strain abp1, hits give low values",0.965
same,normalized growth,"locus YDL005C, strain med2, hits give low values",0.991
same,normalized growth,"locus YDL035C, strain GPR1, hits give low values",0.93
same,normalized growth,"locus YDL040C, strain nat1, hits give low values",0.974
same,normalized growth,"locus YDL074C, strain BRE1, hits give low values",0.924
same,normalized growth,"locus YDL101C, strain DUN1, hits give low values",0.959
same,normalized growth,"locus YDL185W, strain tfp1, hits give low values",0.895 (active)
same,normalized growth,"locus YDL192W, strain arf1, hits give low values",0.893 (active)
same,normalized growth,"locus YDR001C, strain nth1, hits give low values",0.972
same,normalized growth,"locus YDR069C, strain doa4, hits give low values",0.998
same,normalized growth,"locus YDR101C, strain arx1, hits give low values",0.873 (active)
same,normalized growth,"locus YDR137W, strain rgp1, hits give low values",0.854
same,normalized growth,"locus YDR150W, strain NUM1, hits give low values",0.965
same,normalized growth,"locus YDR159W, strain sac3, hits give low values",0.992
same,normalized growth,"locus YDR162C, strain NBP2, hits give low values",0.926
same,normalized growth,"locus YDR195W, strain ref2",1.2 [resistant] (active)
same,normalized growth,"locus YDR297W, strain sur2, hits give low values",0.991
same,normalized growth,"locus YDR318W, strain mcm21, hits give low values",0.928
same,normalized growth,"locus YDR334W, strain swr1, hits give low values",0.983
same,normalized growth,"locus YDR335W, strain msn5, hits give low values",0.965
same,normalized growth,"locus YDR388W, hits give low values",0.947
same,normalized growth,"locus YDR392W, strain spt3, hits give low values",0.672 (active)
same,normalized growth,"locus YDR502C, strain sam2, hits give low values",0.968
same,normalized growth,"locus YEL003W, strain gim4, hits give low values",0.973
same,normalized growth,"locus YEL037C, strain rad23, hits give low values",0.979
same,normalized growth,"locus YEL061C, strain CIN8 (second series), hits give low values",0.958
same,normalized growth,"locus YEL061C, strain CIN8, hits give low values",0.94
same,normalized growth,"locus YER015W, strain faa2, hits give low values",0.958
same,normalized growth,"locus YER016W, strain bim1, hits give low values",0.975
same,normalized growth,"locus YER110C, hits give low values",0.894 (active)
same,normalized growth,"locus YER111C, strain swi4, hits give low values",0.97
same,normalized growth,"locus YER155C, strain BEM2 (second series), hits give low values",0.615 (active)
same,normalized growth,"locus YER155C, strain BEM2, hits give low values",0.967
same,normalized growth,"locus YER167W, strain BCK2, hits give low values",0.904
same,normalized growth,"locus YFR010W, strain ubp6, hits give low values",1
same,normalized growth,"locus YGL078C, strain dbp3, hits give low values",0.962
same,normalized growth,"locus YGL086W, strain mad1, hits give low values",0.928 (active)
same,normalized growth,"locus YGL167C, strain pmr1, hits give low values",0.956
same,normalized growth,"locus YGL173C, strain kem1, hits give low values",0.971
same,normalized growth,"locus YGL227W, strain vid30, hits give low values",0.967
same,normalized growth,"locus YGL240W, strain doc1, hits give low values",0.829 (active)
same,normalized growth,"locus YGL248W, strain PDE1, hits give low values",0.967
same,normalized growth,"locus YGL253W, strain hxk2, hits give low values",0.977
same,normalized growth,"locus YGR135W, strain pre9, hits give low values",0.971
same,normalized growth,"locus YGR252W, strain gcn5, hits give low values",0.916
same,normalized growth,"locus YHR013C, strain ard1, hits give low values",0.94
same,normalized growth,"locus YHR027C, strain rpn1, hits give low values",0.992
same,normalized growth,"locus YHR030C, strain SLT2, hits give low values",0.954 and 0.925
same,normalized growth,"locus YHR079C, strain IRE1 (second series), hits give low values",0.93
same,normalized growth,"locus YHR079C, strain IRE1, hits give low values",0.909
same,normalized growth,"locus YHR094C, strain hxt1, hits give low values",0.917 (active)
same,normalized growth,"locus YHR129C, strain ARP1, hits give low values",0.953
same,normalized growth,"locus YHR142W, strain chs7, hits give low values",0.907
same,normalized growth,"locus YHR200W, strain rpn10, hits give low values",0.883 (active)
same,normalized growth,"locus YIL066C, strain RNR3, hits give low values",0.919
same,normalized growth,"locus YIL073C, strain SPO22, hits give low values",0.899
same,normalized growth,"locus YIL125W, strain kgd1, hits give low values",0.934
same,normalized growth,"locus YIR030C, strain dcg1, hits give low values",0.929
same,normalized growth,"locus YJL092W, strain hpr5, hits give low values",0.973
same,normalized growth,"locus YJL095W, strain BCK1 (second series), hits give low values",0.974
same,normalized growth,"locus YJL095W, strain BCK1, hits give low values",0.95 and 0.932
same,normalized growth,"locus YJL115W, strain asf1, hits give low values",0.983
same,normalized growth,"locus YJL129C, strain trk1, hits give low values",0.926
same,normalized growth,"locus YJL134W, strain LCB3, hits give low values",0.951
same,normalized growth,"locus YJL154C, strain vps35, hits give low values",0.983
same,normalized growth,"locus YJL164C, strain tpk1, hits give low values",0.932
same,normalized growth,"locus YJL166W, strain qcr8, hits give low values",0.945
same,normalized growth,"locus YJL168C, strain set2, hits give low values",0.929 (active)
same,normalized growth,"locus YJL187C, strain SWE1 (second series), hits give low values",0.958
